# The whole screen tested about 310,000 compounds, of which about 14,000 (4.5%) showed an effect of 50% or more. The effect is printed as a negative number. This is one part of a sample in which strong results are shown more often than they occur.
# Target: human ether-à-go-go-related gene (hERG) potassium channel (human, UniProt Q12809)
# Experiment: primary screen, population patch clamp on CHO cells stably expressing hERG; higher = less effect of the substance
# 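Further: peak tail current of the secondary pulse compared with the same well before compound.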
# Chain of human ether-à-go-go-related gene (hERG) potassium channel (Q12809 whole entry, looked up): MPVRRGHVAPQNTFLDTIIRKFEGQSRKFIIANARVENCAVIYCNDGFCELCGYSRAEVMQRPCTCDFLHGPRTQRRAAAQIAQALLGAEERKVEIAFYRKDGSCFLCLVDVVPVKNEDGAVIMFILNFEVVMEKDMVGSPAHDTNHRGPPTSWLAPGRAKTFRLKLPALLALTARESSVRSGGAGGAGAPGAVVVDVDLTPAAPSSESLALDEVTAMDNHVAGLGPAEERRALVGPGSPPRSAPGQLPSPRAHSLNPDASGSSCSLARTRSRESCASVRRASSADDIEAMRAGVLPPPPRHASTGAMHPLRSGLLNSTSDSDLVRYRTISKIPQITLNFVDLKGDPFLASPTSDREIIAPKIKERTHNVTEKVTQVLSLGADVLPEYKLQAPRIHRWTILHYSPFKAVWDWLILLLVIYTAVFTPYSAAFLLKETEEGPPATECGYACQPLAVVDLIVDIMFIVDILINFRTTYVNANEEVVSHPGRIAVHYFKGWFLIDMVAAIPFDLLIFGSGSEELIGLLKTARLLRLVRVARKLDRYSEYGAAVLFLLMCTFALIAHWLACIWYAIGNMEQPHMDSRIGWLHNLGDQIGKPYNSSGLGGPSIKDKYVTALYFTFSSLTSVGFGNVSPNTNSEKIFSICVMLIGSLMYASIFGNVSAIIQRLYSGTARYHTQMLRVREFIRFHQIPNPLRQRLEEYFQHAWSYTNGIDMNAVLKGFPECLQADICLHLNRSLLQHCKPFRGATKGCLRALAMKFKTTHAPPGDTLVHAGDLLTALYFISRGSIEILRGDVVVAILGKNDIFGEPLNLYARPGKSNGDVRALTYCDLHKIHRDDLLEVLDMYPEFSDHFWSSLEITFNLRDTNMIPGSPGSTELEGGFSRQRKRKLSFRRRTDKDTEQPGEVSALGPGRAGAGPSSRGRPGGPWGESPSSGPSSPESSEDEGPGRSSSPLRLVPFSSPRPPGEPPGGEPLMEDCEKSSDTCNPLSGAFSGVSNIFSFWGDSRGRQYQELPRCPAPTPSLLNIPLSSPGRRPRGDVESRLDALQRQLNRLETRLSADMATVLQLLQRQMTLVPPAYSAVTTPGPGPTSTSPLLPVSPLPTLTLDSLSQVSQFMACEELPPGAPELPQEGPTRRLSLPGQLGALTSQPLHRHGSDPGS
row,Structure (SMILES),"hERG current change (%, negative = inhibition) at 10uM [%]"
1,CCOC(=O)Oc1ccc2oc(=O)cc(C)c2c1,15.9
2,O=C(/C=C/c1ccccc1Cl)N1CCCN(C(=O)/C=C/c2ccccc2Cl)CC1,-26.1
3,Cc1ccc(CS(=O)Cc2ccc(C(=O)N3CCN(c4ccccn4)CC3)o2)cc1 (stereo not drawn),-10.1
4,Br.COc1cccc(C(=O)Cn2c(=N)n(C)c3ccccc32)c1,-27.2
5,CN(C)c1ccc(Nc2cc(Cl)ncn2)cc1,1.65
6,CC(C)(C)OC(=O)NCCCCCc1nnc(SCC(=O)Nc2cccc(Cl)c2)o1,-50.7
7,COc1cc(F)ccc1CN1CCC(n2nccc2NC(=O)C2CCOC2)CC1 (stereo not drawn),-14.5
8,COc1ccc(C2/C=C\CN(C(=O)C3CCCCC3)CC(=O)N2Cc2ccc(F)cc2)cc1 (stereo not drawn),-10.1
9,CCOc1ccccc1NC(=O)N1CCCC(c2nc(-c3ccc(C)o3)no2)C1 (stereo not drawn),-52.5
10,NC(=O)C1CCN(C(=O)c2cc3n(n2)C(C(F)(F)F)CC(c2ccco2)N3)CC1 (stereo not drawn),14.8
11,Cc1ccc(C(=O)c2coc3ccc(O)c(Cl)c23)cc1,-26.5
12,Cc1ccn2c(Nc3ccc4c(c3)OCO4)c(-c3ccccn3)nc2c1,-67.4
13,Cc1cc(C)n2cc(CSCc3ccccc3)nc2n1,-36.9
14,O=C(NC1CCN(Cc2ccccc2)CC1)c1ccc(Cl)cc1Cl,-75
15,CCc1ccccc1NC(=S)N(CCN(C)C)C(C)c1ccccn1 (stereo not drawn),-30.8
16,CC1CCc2[nH]c3ccc(C(=O)N(C)CC(=O)Nc4ccccc4C(F)(F)F)cc3c2C1 (stereo not drawn),4.13
17,CCN(CC)CCOC(=O)C(c1ccccc1)c1ccccc1.Cl,-52.2
18,Cc1cc(S(=O)(=O)N2CCN(c3c(C)cccc3C)CC2)ccc1F,-4.1
19,O=C(NCCCn1ccnc1)/C(=C/c1ccco1)NC(=O)c1ccco1,-45.6
20,COc1ccc(C(CC(=O)N2CCCC(C)C2)c2c(OC)cc(OC)c3c(-c4ccccc4)cc(=O)oc23)cc1 (stereo not drawn),8.57

row,Structure (SMILES),"hERG current change (%, negative = inhibition) at 10uM [%]"
1,C(=N\Nc1nc(Nc2ccccc2)nc(Nc2ccccc2)n1)/c1cccnc1,-4.87
2,CCN(CC)S(=O)(=O)c1ccc(Cl)c(C(=O)Nc2cc(C)nn2-c2ccccc2)c1,-26.3
3,O=C(Cn1ncc2c(=O)oc3ccccc3c21)NCCc1ccsc1,-54.2
4,O=C(CCS(=O)(=O)c1cccc2nonc12)N1CCN(c2ccc(F)cc2)CC1,-60.8
5,O=C(Nc1ccnn1C1CCN(CCCC2CCCC2)CC1)c1ccccc1,-73.1
6,O=C(NC1CCCCC1)c1cc([N+](=O)[O-])ccc1N1CCCCC1,-17
7,O=C(CSc1nc2ccccc2c(=O)[nH]1)N1CCN(c2ccccc2F)CC1,9.44
8,Cc1cccc(N2CCN(C(=O)Cc3cn(C)c4ccccc34)CC2)c1C,-7.32
9,COc1ccc(/C=C2\C(=O)NC(=O)N(CCC3=CCCCC3)C2=O)c(OC)c1,24.6
10,CCOc1ccc(C(=O)NC2CC(=O)N(c3ccc4c(c3)OCCO4)C2)cc1 (stereo not drawn),-10.1
11,Cc1nc(CN2CCN(C(=O)c3ccc(C(C)(C)C)cc3)CC2)cs1.Cl,-3.25
12,Cc1ccc(C(=O)N2CCCN(c3nc4cc5c(cc4cc3C#N)OCO5)CC2)cc1,-0.619
13,NC(=O)c1nsc(C(=O)N(c2cccc(F)c2)C(C(=O)NCc2ccccc2)c2ccc(O)cc2)c1N (stereo not drawn),-22.4
14,Cc1ccccc1S(=O)(=O)Cc1ccc(C(=O)NCCCN2CCN(C)CC2)o1,-1.6
15,COc1ccccc1NC(=O)N1CCC(c2nc3ccccc3o2)CC1,-6.16
16,CCN(CCCNC(=O)CC(C(=O)N1CCc2ccccc21)n1ccnc1)c1ccccc1 (stereo not drawn),-45.6
17,CCOc1cc(C(=O)Nc2ccc(S(=O)(=O)Nc3cc(C)on3)cc2)cc(OCC)c1OCC,-0.904
18,Cl.c1ccc(-c2ccc(OCCN3CCOCC3)cc2)cc1,3.74
19,CC1Cc2nc(SCC(=O)NCc3ccco3)n(-c3ccccc3)c(=O)c2S1 (stereo not drawn),-33.5
20,O=C(O)CCNC(=O)OCC1c2ccccc2-c2ccccc21,-6.49

row,Structure (SMILES),"hERG current change (%, negative = inhibition) at 10uM [%]"
1,CCCCOc1ccc(CSC(=N)N)cc1Cl.Cl,-21.9
2,Cc1ccc(NC(=O)c2ccc(OC(=O)c3cc4ccccc4o3)cc2)cc1,8.66
3,COc1ccc(N=CC2=C(O)c3ccccc3C2=O)cc1,11.1
4,COc1ccc(C(=O)CNc2ccccc2Br)cc1,18.8
5,COc1cccc(CNC(=O)CCCn2ncn3c(cc4occc43)c2=O)c1,-42.9
6,CCOC(=O)c1nnn(CC(=O)Nc2cccc(Cl)c2C)c1C(=O)OCC,4.51
7,CC(C)CNC(=O)C1CCN(Cc2ccc(OCc3ccccc3)cc2)CC1.O=C(O)C(=O)O,-77.1
8,CC(=O)c1ccc(OCCCCOc2ccc(C(C)=O)cc2)cc1,21.4
9,CCCNC(=O)c1ccc(N2CCC3(CC2)CC(c2ccc(Cl)cc2)=NO3)c([N+](=O)[O-])c1,-74.7
10,COc1ccc(OC)c(-c2nc(C(=O)NC3CCN(Cc4ccccc4)CC3)cc3c2[nH]c2ccccc23)c1,-43.5
11,Cc1nc(CN(C)C(=O)c2ccccc2OC2CCN(S(C)(=O)=O)CC2)cs1,3.35
12,Cc1cccc(-c2nsc(SCC(=O)Nc3cc(C)on3)n2)c1,16.1
13,CCN(CC(=O)Nc1ccc(NC(C)=O)cc1)C(=O)Cc1cccc2ccccc12,4.98
14,CCC(=O)N1CCc2cc(Br)cc(S(=O)(=O)N3CCCCC3CC)c21 (stereo not drawn),0.791
15,CCOC(=O)c1c(C)[nH]c(N=Nc2ccc(OC)cc2)c1C,-0.496
16,Cc1c(CCC(=O)NCCCn2ccnc2)c(=O)oc2cc3occ(C(C)(C)C)c3cc12,-77.7
17,COc1cccc(-n2c(-c3ccco3)nc3nc4ccccc4nc32)c1,18.4
18,CCc1ccc(NC(=O)C(=O)N/N=C(\C)CC(=O)NCCOC)cc1,-2.99
19,O=C(c1cccc(Br)c1)N1CCN(C(=O)N2CCOCC2)CC1,10.4
20,CCCn1c(=N)c(C(=O)NCc2ccc3c(c2)OCO3)cc2c(=O)n3cccc(C)c3nc21,-76.5
